# Luciferase inh: Firefly luciferase inhibition profiling of diverse chemical library using quantitative high-throughput screening; Luciferin 4-monooxygenase (Photinus pyralis), P08659; purified P. pyralis luciferase, luminescence, biochemical; Potency, µM (titrated, usually from 115 µM), most hits filed as inhibitors; 76,000 compounds, 2.5% hits; AID 1347043, 2019; further: nearly all actives have a fitted effect of over 65% in size
#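 Luminescence read by CCD imager after adding enzyme (10nM final) to wells holding compound, titrated in qHTS. Substrates 10uM each D-luciferin and ATP; buffer 50mM Tris acetate pH 7.5, 10mM Mg acetate, Tween-20, BSA.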
# NPR1 antag: Natriuretic polypeptide receptor (hNpr1) antagonism - Primary qHTS; Atrial natriuretic peptide receptor 1 (Homo sapiens), P16066; HEK293 hNpr1 GloSensor cGMP, ANP-stimulated luminescence; Potency, µM (doses to about 46.3 µM), usual class: inhibitors; 76,000 compounds, 1.6% hits; AID 1347048, 2019; calls by dose curve; further: nearly all actives have a fitted effect of over 60% in size
#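 HEK293 cells stably expressing human Npr1 and cGMP GloSensor pGS-40F, loaded 2 h with 2% GloSensor reagent, given compound 30 min at room temperature. Luminescence read before and 20 min after 0.1 nM hNppA.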
# NIH3T3 tox: Cytotoxic Profiling in NIH 3T3 Cell Line of Diverse Libraries Using Quantitative High-Throughput Screening. NIH 3T3 viability, CellTiter-Glo ATP luminescence, 48-72 h. Potency, µM (highest dose often 96.7 µM), most hits filed as inhibitors. 94,000 compounds, 4.3% hits; further: nearly all actives have a fitted effect of over 55% in size
#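 Luminescent ATP readout (CellTiter-Glo, 10 min RT) after 48 or 72 hr compound exposure of NIH 3T3 cells seeded at 400 cells/well in 1536-well format; quantitative HTS.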
# HEK cytotox: Cytotoxic Profiling in HEK 293 Cell Line of Diverse Libraries Using Quantitative High-Throughput Screening; AID 1345083, 2018; HEK 293 viability, ATP luminescence (CellTiter-Glo), 48-72 h; Potency, µM (top dose mostly 115 µM), usual class: inhibitors; 94,000 compounds, 6.6% hits; further: nearly all actives have a fitted effect of over 60% in size
#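 HEK 293 cells seeded at 250 cells/well were exposed to compound for 48 or 72 hr at 37 degree Celsius. Viability taken as ATP content by CellTiter-Glo luminescence.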
# GPT2 inh: Primary qHTS assay for inhibitors of Glutamate pyruvate transaminase 2 (GPT2); Recombinant GPT2, coupled pyruvate oxidase/HRP Amplex Red fluorescence; Potency, µM (titrated, usually from 57.7 µM), usual class: inhibitors; 100,000 compounds, 0.25% hits; further: nearly all actives have a fitted effect of over 60% in size
# Target sequence (Q8TD30 whole entry, looked up): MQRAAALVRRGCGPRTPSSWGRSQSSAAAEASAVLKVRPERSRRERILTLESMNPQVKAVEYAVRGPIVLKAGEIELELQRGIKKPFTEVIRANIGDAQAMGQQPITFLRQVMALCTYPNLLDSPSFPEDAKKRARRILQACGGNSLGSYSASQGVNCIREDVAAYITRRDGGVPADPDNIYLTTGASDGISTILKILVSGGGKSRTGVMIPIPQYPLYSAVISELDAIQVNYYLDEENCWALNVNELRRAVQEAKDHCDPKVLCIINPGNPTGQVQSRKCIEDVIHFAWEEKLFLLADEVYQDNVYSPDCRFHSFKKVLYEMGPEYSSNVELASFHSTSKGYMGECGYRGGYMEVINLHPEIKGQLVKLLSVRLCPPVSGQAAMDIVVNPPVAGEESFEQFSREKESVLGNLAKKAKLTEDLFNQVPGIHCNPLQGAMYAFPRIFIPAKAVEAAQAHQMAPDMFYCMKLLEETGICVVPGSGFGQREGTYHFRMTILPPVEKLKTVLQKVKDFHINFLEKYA
#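 Recombinant GPT2 (10ng/uL) with 250uM a-KG and 2mM L-alanine, 30 min at room temperature, in HEPES pH 7.5 buffer. Pyruvate detected by pyruvate oxidase/HRP/Amplex Red fluorescence after 30 min in the dark; AOA (50uM) as positive control.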
# Numbers stand for hits; i = inactive; ? = inconclusive; nt = no result shown; ! = repeats disagree; [ ] = another dose, or the depositor's remark. Compounds with a hit are over-represented: about 10% of the library has one in this group of screens. Unless noted, the call rests on the fitted dose curve; in most records, active means well fitted curve in the direction sought with a large enough effect; inconclusive means small, poorly fitted or top-dose-only effect, or another doubt; inactive means no such curve, though single readings can be large; an effect the other way counts as inactive or inconclusive.
SMILES,Luciferase inh,NPR1 antag,NIH3T3 tox,HEK cytotox,GPT2 inh
COc1cccc(CN2CCCCCCNC(=O)CC2c2ccccc2)c1 (configuration not stated),i,i,?,?,i
CN(C)c1nccnc1OC1CCN(C(=O)c2ccnn2C)C1 (configuration not stated),i,i,i,i,i
COc1cncc(-c2cn(C)c(=O)n3cc(CNc4ccccc4)nc23)c1,i,i,?,?,i
O=C(NC1CCCC1)N1CCN(CCn2nc3n(c2=O)CCCC3)CC1,nt,nt,i,i,nt
O=C(CN1C(=O)NC(c2ccc(Cl)cc2)C2=C1COC2=O)Nc1ccc(C(F)(F)F)cc1 (configuration not stated),i,?,22.4µM,?,i
COc1ccc([C@H]2C[C@@H](O)[C@@H](O)[C@@H]2NC(=O)Nc2ccc(C(F)(F)F)cc2)cc1,i,?,25µM,?,i
CC(C)c1ccc(NC(=O)c2ccc3c(c2)N(C)C2CCCN2C3=O)cc1 (configuration not stated),16µM,i,?,45µM,i
Cc1ccc(S(=O)(=O)N2CC[C@H]3NC(=O)N(c4ccc(C(C)C)cc4)C(=O)[C@H]32)cc1,i,i,i,i,i
CCOc1cc(=O)n2c(c1C(=O)N1CCN(c3ccc(F)cc3)CC1)CCCC2,i,i,i,i,i
Cc1ccc(-c2cccc(CN3CCCC(N[S+](=O)([O-])c4ccccc4)C3)c2)cc1Cl (configuration not stated),nt,nt,i,i,i
OC1(CN2CCN(CCc3ccccn3)CC2)CCCNC1 (configuration not stated),i,i,i,i,i
COc1ccc(-c2cc3c(=O)n(CCNC(=O)c4ccccn4)ccn3n2)cc1,7.9µM,i,i,i,i
CC(C)(Oc1nn(Cc2cccc(Cl)c2)c2ccccc12)C(=O)NC1CCOCC1,i,i,?,89.1µM,i
O=C(CNC(=O)c1cccc(-c2ccc(C(F)(F)F)cc2)c1)NCc1ccccc1F,nt,nt,?,22.4µM,i
O=C(NCCn1ccn2nc(-c3ccc(F)cc3)cc2c1=O)c1c(F)cccc1Cl,i,i,?,32µM,i
O=C1[C@@H]2C[C@@H](CN2Cc2nccs2)Oc2ccccc2N1Cc1ccc(OC(F)(F)F)cc1,i,i,?,?,i
COc1ccc(CN2C(=O)CO[C@H](c3ccc(NC(=O)c4ccc(OC)cc4)cc3)[C@H]2CO)cc1,?,i,?,?,i
Cc1nc(-c2ccccc2)n(CC(=O)Nc2ccc(C(C)C)cc2)c(=O)c1CCO,i,i,?,?,i
COc1ccccc1-c1cccc(COc2ccc3c(cnn3CC[S+](C)(=O)[O-])c2)c1,?,?,?,?,i
Cc1cc2cc(-c3c(C)noc3C)nc(NC3CC3)c2o1,i,i,?,?,i
Cc1ccc(NC(=O)Cn2c(=O)n(-c3ccccc3)c(=O)c3c2cc(C)n3C)cc1,i,i,22.4µM,39.8µM,i
COC(=O)[C@@H]1Cc2c([nH]c3ccccc23)[C@H]2C[C@@H](NCCN3CCOCC3)C[C@@H](c3ccc(F)c(F)c3)N21,i,i,28.2µM,?,?
O=C(NCCc1cnc[nH]1)c1ccc(-c2ncc3cnc(-c4ccccc4)cn23)cc1,nt,nt,nt,nt,i
Cc1cccc(NC(=O)c2cc(-c3ccc[nH]3)n[nH]2)c1,2µM,i,i,i,i
Cc1ccc(-c2cn3c(n2)CO[C@@H](CNC(=O)c2ccc(Cl)cc2)C3)cc1,40µM,?,?,?,i
CN1CCC(NC(=O)c2cccc3c2CCN3C(=O)C2CC2)CC1,i,i,i,i,i
COCCNc1ncc(-c2cccc(F)c2)c2c1OCC2,79µM,i,?,?,i

# Screens: PubChem BioAssay, National Center for Advancing Translational Sciences (NCATS)
